Source: PubChem BioAssay AID1159580 (chemical genetic matrix, 2015)
Values joined by “and” are separate entries in the source; they are usually repeats but may differ in a detail not shown here. Equal values may be shown once. The whole screen tested about 5,500 compounds, of which about 2,000 (36%) were called active. About 18% were inconclusive and are not listed. Cut-off read from the data, not from the text of the source: active = normalized growth mostly below about 0.91 (no sharp cut-off); inconclusive = no clear call, values can overlap the other calls; inactive = mostly above about 0.92. The list shows a part of the results.

Assay: chemical genetic growth profiling, strain panel (AID 1159580);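 note: tested at 20 µM; growth read once vehicle control cultures reached saturation at 30 °C; 1 = growth at the plate median or of vehicle wells; lower values mean less growth of the strain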
Conditions: S. cerevisiae deletion strains, growth OD

Measured: normalized growth

CCN(CC)CCOC(=O)C(c1ccccc1)c1ccccc1
inactive: locus YAL013W, strain DEP1, hits give low values 0.982 | locus YAL021C, strain ccr4, hits give low values 0.964 | locus YAL026C, strain drs2, hits give low values 0.975 | locus YAL030W, strain snc1, hits give low values 0.948 | locus YBL061C, strain skt5, hits give low values 0.965 | locus YBR009C, strain hhf1, hits give low values 0.99 | locus YBR021W, strain FUR4, hits give low values 0.989 | locus YBR023C, strain chs3, hits give low values 0.957 | locus YBR171W, strain sec66, hits give low values 0.971 | locus YBR229C, strain ROT2, hits give low values 1 | locus YBR231C, strain swc5, hits give low values 0.967 | locus YBR279W, strain paf1, hits give low values 0.971 | locus YCL011C, strain gbp2, hits give low values 0.948 | locus YCL016C, strain dcc1, hits give low values 0.987 | locus YCL029C, strain bik1, hits give low values 0.979 | locus YCL069W, strain vba3, hits give low values 0.976 | locus YCR088W, strain abp1, hits give low values 0.968 | locus YDL005C, strain med2, hits give low values 0.958 | locus YDL035C, strain GPR1, hits give low values 0.988 | locus YDL040C, strain nat1, hits give low values 0.972 | locus YDL074C, strain BRE1, hits give low values 1.01 | locus YDL101C, strain DUN1, hits give low values 0.995 | locus YDL134C, strain PPH21, hits give low values 0.997 | locus YDL185W, strain tfp1, hits give low values 0.96 | locus YDL192W, strain arf1, hits give low values 0.989 | locus YDR001C, strain nth1, hits give low values 0.964 | locus YDR069C, strain doa4, hits give low values 0.936 | locus YDR101C, strain arx1, hits give low values 1.01 | locus YDR137W, strain rgp1, hits give low values 0.994 | locus YDR159W, strain sac3, hits give low values 0.947 | locus YDR162C, strain NBP2, hits give low values 0.961 | locus YDR195W, strain ref2 0.889 | locus YDR297W, strain sur2, hits give low values 0.974 | locus YDR318W, strain mcm21, hits give low values 0.986 | locus YDR334W, strain swr1, hits give low values 0.943 | locus YDR335W, strain msn5, hits give low values 0.976 | locus YDR388W, hits give low values 1 | locus YDR392W, strain spt3, hits give low values 1.01 | locus YDR502C, strain sam2, hits give low values 1 | locus YEL003W, strain gim4, hits give low values 0.972 | locus YEL037C, strain rad23, hits give low values 0.973 | locus YEL061C, strain CIN8 (second series), hits give low values 0.957 | locus YEL061C, strain CIN8, hits give low values 0.987 | locus YER015W, strain faa2, hits give low values 0.984 | locus YER016W, strain bim1, hits give low values 0.976 | locus YER110C, hits give low values 0.968 | locus YER111C, strain swi4, hits give low values 0.957 | locus YER155C, strain BEM2 (second series), hits give low values 0.951 | locus YER155C, strain BEM2, hits give low values 1.01 | locus YER167W, strain BCK2, hits give low values 0.993 | locus YFR010W, strain ubp6, hits give low values 0.959 | locus YGL078C, strain dbp3, hits give low values 0.987 | locus YGL086W, strain mad1, hits give low values 0.995 | locus YGL167C, strain pmr1, hits give low values 0.962 | locus YGL173C, strain kem1, hits give low values 0.98 | locus YGL227W, strain vid30, hits give low values 0.961 | locus YGL240W, strain doc1, hits give low values 0.963 | locus YGL248W, strain PDE1, hits give low values 1.01 | locus YGL253W, strain hxk2, hits give low values 0.97 | locus YGR135W, strain pre9, hits give low values 0.955 | locus YGR229C, strain SMI1, hits give low values 0.979 | locus YGR252W, strain gcn5, hits give low values 0.994 | locus YHR013C, strain ard1, hits give low values 0.964 | locus YHR027C, strain rpn1, hits give low values 0.971 | locus YHR030C, strain SLT2, hits give low values 0.981 and 0.995 | locus YHR079C, strain IRE1 (second series), hits give low values 0.99 | locus YHR079C, strain IRE1, hits give low values 0.986 | locus YHR094C, strain hxt1, hits give low values 0.993 | locus YHR129C, strain ARP1, hits give low values 0.99 | locus YHR142W, strain chs7, hits give low values 0.967 | locus YHR200W, strain rpn10, hits give low values 0.975 | locus YIL066C, strain RNR3, hits give low values 1 | locus YIL073C, strain SPO22, hits give low values 0.935 | locus YIL125W, strain kgd1, hits give low values 1 | locus YIR030C, strain dcg1, hits give low values 0.987 | locus YJL092W, strain hpr5, hits give low values 0.964 | locus YJL095W, strain BCK1 (second series), hits give low values 0.973 | locus YJL095W, strain BCK1, hits give low values 1.02 and 0.981 | locus YJL115W, strain asf1, hits give low values 0.949 | locus YJL129C, strain trk1, hits give low values 0.972 | locus YJL134W, strain LCB3, hits give low values 0.989 | locus YJL154C, strain vps35, hits give low values 0.959 | locus YJL164C, strain tpk1, hits give low values 0.993 | locus YJL166W, strain qcr8, hits give low values 0.958 | locus YJL168C, strain set2, hits give low values 1 | locus YJL187C, strain SWE1 (second series), hits give low values 1.01 | locus YJR043C, strain POL32, hits give low values 0.998 | locus YJR066W, strain TOR1, hits give low values 0.963 | locus YKL009W, strain mrt4, hits give low values 0.959
